Inconclusive results are not listed. The source made the active and inactive calls. How the source made its calls: active means hit-call score of the fitted dose curve at least 0.9, where 1 is the maximum; inconclusive means response in the unintended direction; inactive means score below 0.9.
Assays:
[1] = target: Cellular tumor antigen p53 (Homo sapiens) (UniProt P04637); test: TOX21_p53_BLA_p2_ratio: Tox21 HCT-116 p53 Agonism Beta-lactamase Assay, Ratio, Phase 2 (AID 2283592)
In short: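 DMSO-normalized, positive-direction endpoint derived from the 460 nm/530 nm FRET ratio in HCT116 p53 beta-lactamase reporter cells exposed 16 h at 37C and loaded with CCF4-AM for 2 h.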

[2] = TOX21_p53_BLA_p3_viability: Viability Assessment in the Tox21 HCT-116 p53 Agonism Beta-lactamase Assay, Phase 3 (AID 2283593);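 further: cells exposed to compound for 16 h before reading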
In short: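 HCT-116 cells (4000/well) rested 5 h at 37C, then got DMSO compounds by pin tool (217-fold dilution) for 16 h at 37C, 5% CO2. After the bla read, CellTiter-Glo was added and luminescence read at 30 min, room temperature.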

[3] = target: Cellular tumor antigen p53 (Homo sapiens) (UniProt P04637); test: TOX21_p53_BLA_p3_ratio: Tox21 HCT-116 p53 Agonism Beta-lactamase Assay, Ratio, Phase 3 (AID 2283596)
In short: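 Cells were seeded at 4000/well, rested 5 h at 37C, then dosed with DMSO compound solutions (217-fold dilution) for 16 h. CCF4-AM substrate was loaded for 2 h at room temperature, and the 460/530 nm emission ratio was fitted for gain of signal versus DMSO.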

[4] = TOX21_p53_BLA_p4_viability: Viability Assessment in the Tox21 HCT-116 p53 Agonism Beta-lactamase Assay, Phase 4 (AID 2283597);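 further: hits lower the luminescence signal meaning cytotoxicity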
In short: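 In this multiplexed secondary endpoint, HCT116 cells (4000 per well, compound at 5 h, 16 h treatment) received CellTiter-Glo after the beta-lactamase read. Luminescence after 30 min RT reflects ATP, and falling signal marks cytotoxicity.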

[5] = target: Cellular tumor antigen p53 (Homo sapiens) (UniProt P04637); test: TOX21_p53_BLA_p5_ratio: Tox21 HCT-116 p53 Agonism Beta-lactamase Assay, Ratio, Phase 5 (AID 2283599)
In short: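 HCT-116 cells carrying a p53-inducible beta-lactamase reporter were seeded at 4000 cells/well and dosed after 5 h with compound in DMSO (217-fold dilution). After 16 h at 37C, CCF4-AM substrate was added for 2 h, and the 460/530 nm emission ratio was scored as gain-of-signal versus DMSO.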

[6] = TOX21_p53_BLA_p5_viability: Viability Assessment in the Tox21 HCT-116 p53 Agonism Beta-lactamase Assay, Phase 5 (AID 2283600)
In short: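 Here cell health was gauged by ATP levels in wells holding 4000 cells, each treated 16 h with DMSO-delivered compounds at 217-fold dilution; reduced luminescence marked toxicity.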

[7] = target: Cellular tumor antigen p53 (Homo sapiens) (UniProt P04637); test: TOX21_p53_BLA_p4_ratio: Tox21 HCT-116 p53 Agonism Beta-lactamase Assay, Ratio, Phase 4 (AID 2283601)
In short: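 HCT116 cells carrying an inducible beta-lactamase reporter were plated at 4000 cells/well, rested 5 h, then exposed to compounds in DMSO (217-fold dilution) for 16 h at 37C. CCF4-AM substrate was loaded 2 h at room temperature; 460/530 nm emission ratio scored gain-of-signal versus DMSO.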

Sequence of Cellular tumor antigen p53 (Homo sapiens) (P04637 whole entry, looked up): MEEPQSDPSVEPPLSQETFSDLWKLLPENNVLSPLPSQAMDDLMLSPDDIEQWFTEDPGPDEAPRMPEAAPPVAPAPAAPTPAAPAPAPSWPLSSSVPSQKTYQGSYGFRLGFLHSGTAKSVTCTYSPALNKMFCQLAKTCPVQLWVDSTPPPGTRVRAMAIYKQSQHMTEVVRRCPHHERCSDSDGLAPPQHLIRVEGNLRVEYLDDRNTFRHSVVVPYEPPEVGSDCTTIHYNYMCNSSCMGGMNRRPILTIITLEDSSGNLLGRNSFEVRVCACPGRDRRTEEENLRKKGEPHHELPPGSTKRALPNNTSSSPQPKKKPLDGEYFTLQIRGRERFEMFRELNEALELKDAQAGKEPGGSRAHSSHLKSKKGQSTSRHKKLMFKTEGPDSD

Structure (SMILES): CC1(C)O[C@H]2CC(=O)OC[C@]23[C@H]2CC[C@@]4(C)[C@H](c5ccoc5)OC(=O)[C@H]5O[C@]54[C@]2(C)C(=O)C[C@@H]13
- outcome [1]: inactive
- outcome [2]: inactive
- outcome [3]: inactive
- outcome [4]: inactive
- outcome [5]: inactive
- outcome [6]: inactive
- outcome [7]: inactive

Structure (SMILES): CCn1cc(C(=O)O)c(=O)c2cc(F)c(N3CCN(C)CC3)cc21
- outcome [1]: inactive
- outcome [2]: inactive
- outcome [3]: inactive
- outcome [4]: inactive
- outcome [5]: inactive
- outcome [6]: inactive
- outcome [7]: inactive

Structure (SMILES): C[C@@H]1O[C@@H]1P(=O)(O)O
- outcome [1]: inactive
- outcome [2]: inactive
- outcome [3]: inactive
- outcome [4]: inactive
- outcome [5]: inactive
- outcome [6]: inactive
- outcome [7]: inactive

Structure (SMILES): O=C(NN=Cc1ccc([N+](=O)[O-])o1)c1ccc(O)cc1
- AC50 [1]: 10.2 µM (active)
- outcome [2]: inactive
- AC50 [3]: 16.2 µM (active)
- outcome [4]: inactive
- AC50 [5]: 15.5 µM (active)
- outcome [6]: inactive
- outcome [7]: inactive

Structure (SMILES): CCOC(=O)CC#N
- outcome [1]: inactive
- outcome [2]: inactive
- outcome [3]: inactive
- outcome [4]: inactive
- outcome [5]: inactive
- outcome [6]: inactive
- outcome [7]: inactive

Structure (SMILES): O=C(c1ccccc1)c1cccc(O)c1
- outcome [1]: inactive
- outcome [2]: inactive
- outcome [3]: inactive
- outcome [4]: inactive
- outcome [5]: inactive
- outcome [6]: inactive
- outcome [7]: inactive

Structure (SMILES): c1ccc(-n2cnnn2)cc1
- outcome [1]: inactive
- outcome [2]: inactive
- outcome [3]: inactive
- outcome [4]: inactive
- outcome [5]: inactive
- outcome [6]: inactive
- outcome [7]: inactive

Structure (SMILES): Cc1cc2c(cc1S(N)(=O)=O)S(=O)(=O)CCC2
- outcome [1]: inactive
- outcome [2]: inactive
- outcome [3]: inactive
- outcome [4]: inactive
- outcome [5]: inactive
- outcome [6]: inactive
- outcome [7]: inactive

Structure (SMILES): C=C1CC[C@H](O)C/C1=C/C=C1\CCC[C@]2(C)[C@@H]([C@H](C)CCCC(C)(C)O)CC[C@@H]12
- AC50 [1]: 19.2 µM (active)
- AC50 [2]: 13.7 µM (active)
- AC50 [3]: 27.6 µM (active)
- AC50 [4]: 12.8 µM (active)
- AC50 [5]: 23.2 µM (active)
- AC50 [6]: 13.1 µM (active)
- AC50 [7]: 18.6 µM (active)

Structure (SMILES): CC1(CN2CCC(n3c(=O)[nH]c4ccccc43)CC2)OCc2ccccc2-n2cccc21 (centres undefined)
- outcome [1]: inactive
- outcome [2]: inactive
- outcome [3]: inactive
- AC50 [4]: 33.3 µM (active)
- outcome [5]: inactive
- outcome [6]: inactive
- outcome [7]: inactive

Structure (SMILES): CCN(CC)CCNc1ccc(CO)c2sc3ccccc3c(=O)c12
- AC50 [1]: 16.2 µM (active)
- outcome [2]: inactive
- AC50 [3]: 23.2 µM (active)
- AC50 [4]: 33.2 µM (active)
- AC50 [5]: 20.5 µM (active)
- outcome [6]: inactive
- AC50 [7]: 14.3 µM (active)

Structure (SMILES): Cc1c(N)nc(C(CC(N)=O)NCC(N)C(N)=O)nc1C(=O)NC(C(=O)NC(C)C(O)C(C)C(=O)NC(C(=O)NCCc1nc(-c2nc(C(=O)NCCCN[C@@H](C)c3ccccc3)cs2)cs1)C(C)O)C(O[C@@H]1O[C@@H](CO)[C@@H](O)[C@H](O)[C@@H]1O[C@H]1O[C@H](CO)[C@@H](O)[C@H](OC(N)=O)[C@@H]1O)c1cnc[nH]1 (some centres undefined)
- AC50 [1]: 0.286 µM (active)
- outcome [2]: inactive
- AC50 [3]: 0.301 µM (active)
- outcome [4]: inactive
- AC50 [5]: 0.43 µM (active)
- outcome [6]: inactive
- AC50 [7]: 0.193 µM (active)

Reference: PubChem BioAssay (EPA / NIEHS)
